Legend:
Experiment in all cases: DAPPL (digital affinity profiling via proximity ligation, sequencing); 10 mM Tris-HCl pH 7.5, 50 mM NaCl, 1 mM DTT, 4% glycerol, room temperature, 30 min; GST-TFs on glutathione beads, 16-mer random dsDNA library, 0.1% formaldehyde crosslink after washing; high values mean tight binding
Settings in all cases: protein: recombinant; tags: N-terminal GST; dsDNA, one strand shown
[1] = molecular target: T1, FEV (Homo sapiens, UniProt Q99581 1-238)
T1 sequence: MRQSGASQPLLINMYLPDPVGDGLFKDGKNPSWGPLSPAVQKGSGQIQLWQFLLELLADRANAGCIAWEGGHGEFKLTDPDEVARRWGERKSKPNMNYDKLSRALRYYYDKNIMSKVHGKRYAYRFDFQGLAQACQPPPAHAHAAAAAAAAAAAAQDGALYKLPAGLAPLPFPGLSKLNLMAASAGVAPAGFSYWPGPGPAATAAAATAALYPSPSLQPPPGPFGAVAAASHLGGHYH
Outline: (§1)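 The binding signal reported is, for every hexamer, its read frequency for a factor over its read frequency for the tag-only sample. Reads came from pools of yeast-expressed, GST-fused human transcription factors on glutathione beads, barcoded with DNA and mixed with that sample, which were incubated with 200 nmole of a random double-stranded 16-mer DNA library in Tris/NaCl/DTT/glycerol buffer at room temperature for 30 min. After washing, the pools were crosslinked with 0.1% formaldehyde, proximity-ligated with BsaI/T4 ligase for 1 h at 37 °C, PCR-amplified and sequenced on an Illumina NextSeq500.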

[2] = molecular target: ETV5 (Homo sapiens, UniProt P41161 1-510)
Sequence of ETV5 (P41161 whole entry): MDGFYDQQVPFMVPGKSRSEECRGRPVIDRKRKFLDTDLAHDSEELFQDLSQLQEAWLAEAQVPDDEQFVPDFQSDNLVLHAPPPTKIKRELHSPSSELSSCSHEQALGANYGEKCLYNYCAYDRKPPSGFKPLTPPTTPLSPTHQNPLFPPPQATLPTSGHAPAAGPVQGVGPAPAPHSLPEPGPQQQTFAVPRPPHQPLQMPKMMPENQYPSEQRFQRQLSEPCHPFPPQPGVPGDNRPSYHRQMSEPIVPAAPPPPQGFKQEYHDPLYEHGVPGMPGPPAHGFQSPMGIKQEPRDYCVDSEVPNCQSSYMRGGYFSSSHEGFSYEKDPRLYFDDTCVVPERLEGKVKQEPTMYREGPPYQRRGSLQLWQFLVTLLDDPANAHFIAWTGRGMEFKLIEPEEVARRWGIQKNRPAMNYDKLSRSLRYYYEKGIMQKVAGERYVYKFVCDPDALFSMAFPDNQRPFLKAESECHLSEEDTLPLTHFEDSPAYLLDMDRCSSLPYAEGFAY
Outline: as §1

[3] = molecular target: T2, SPIC (Homo sapiens, UniProt Q8N5J4 1-248)
T2 sequence: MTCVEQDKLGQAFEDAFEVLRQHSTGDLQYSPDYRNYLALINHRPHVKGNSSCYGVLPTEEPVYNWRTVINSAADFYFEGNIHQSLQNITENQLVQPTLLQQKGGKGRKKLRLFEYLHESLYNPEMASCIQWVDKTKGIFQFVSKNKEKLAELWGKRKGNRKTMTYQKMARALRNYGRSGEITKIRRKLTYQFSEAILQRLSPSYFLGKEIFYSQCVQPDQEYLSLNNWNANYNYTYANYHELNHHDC
Outline: as §1

[4] = molecular target: ELF4 (Homo sapiens, UniProt Q99607 1-663)
Sequence of ELF4 (Q99607 whole entry): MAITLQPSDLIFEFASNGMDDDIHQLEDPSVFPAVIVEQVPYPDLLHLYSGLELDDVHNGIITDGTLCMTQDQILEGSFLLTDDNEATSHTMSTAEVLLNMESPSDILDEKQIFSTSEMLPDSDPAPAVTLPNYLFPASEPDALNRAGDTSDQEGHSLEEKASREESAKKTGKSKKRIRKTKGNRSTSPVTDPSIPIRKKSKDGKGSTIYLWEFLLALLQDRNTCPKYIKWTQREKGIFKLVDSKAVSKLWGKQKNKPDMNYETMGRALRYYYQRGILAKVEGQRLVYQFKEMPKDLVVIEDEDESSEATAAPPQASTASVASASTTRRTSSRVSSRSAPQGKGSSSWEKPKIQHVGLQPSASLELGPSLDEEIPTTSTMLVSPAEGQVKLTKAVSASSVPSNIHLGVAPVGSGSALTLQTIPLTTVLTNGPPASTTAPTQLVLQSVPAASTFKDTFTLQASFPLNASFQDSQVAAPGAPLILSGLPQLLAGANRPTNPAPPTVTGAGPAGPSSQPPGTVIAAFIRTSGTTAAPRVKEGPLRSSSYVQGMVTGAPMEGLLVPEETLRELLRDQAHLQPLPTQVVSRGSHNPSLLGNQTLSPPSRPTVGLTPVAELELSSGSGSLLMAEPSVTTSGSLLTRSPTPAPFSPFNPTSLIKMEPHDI
Outline: as §1

[5] = molecular target: T3, ELK4 (Homo sapiens, UniProt P28324-2 1-405)
T3 sequence: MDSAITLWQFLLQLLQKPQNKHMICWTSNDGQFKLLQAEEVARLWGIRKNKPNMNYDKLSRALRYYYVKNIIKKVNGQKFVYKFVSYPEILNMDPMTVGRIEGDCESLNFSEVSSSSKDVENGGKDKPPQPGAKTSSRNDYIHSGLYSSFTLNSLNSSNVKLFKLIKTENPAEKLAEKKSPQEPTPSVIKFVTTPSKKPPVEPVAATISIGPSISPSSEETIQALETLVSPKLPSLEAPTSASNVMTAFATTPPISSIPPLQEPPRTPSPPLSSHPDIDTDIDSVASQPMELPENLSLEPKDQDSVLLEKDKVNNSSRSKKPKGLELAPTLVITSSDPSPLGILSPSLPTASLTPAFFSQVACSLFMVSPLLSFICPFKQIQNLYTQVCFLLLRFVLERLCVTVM
Outline: as §1

[6] = molecular target: T4, ETV2 (Homo sapiens, UniProt O00321 1-342)
T4 sequence: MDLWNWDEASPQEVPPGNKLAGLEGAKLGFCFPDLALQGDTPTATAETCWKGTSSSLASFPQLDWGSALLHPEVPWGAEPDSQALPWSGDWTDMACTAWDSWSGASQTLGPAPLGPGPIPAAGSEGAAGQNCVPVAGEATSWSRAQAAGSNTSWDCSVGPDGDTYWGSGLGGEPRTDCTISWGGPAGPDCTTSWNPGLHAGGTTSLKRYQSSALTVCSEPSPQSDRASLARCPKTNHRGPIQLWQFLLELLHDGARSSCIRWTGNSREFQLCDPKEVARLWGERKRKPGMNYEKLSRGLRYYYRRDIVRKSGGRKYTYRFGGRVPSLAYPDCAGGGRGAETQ
Outline: as §1

[7] = molecular target: T5, ELF3 (Homo sapiens, UniProt P78545 1-371)
T5 sequence: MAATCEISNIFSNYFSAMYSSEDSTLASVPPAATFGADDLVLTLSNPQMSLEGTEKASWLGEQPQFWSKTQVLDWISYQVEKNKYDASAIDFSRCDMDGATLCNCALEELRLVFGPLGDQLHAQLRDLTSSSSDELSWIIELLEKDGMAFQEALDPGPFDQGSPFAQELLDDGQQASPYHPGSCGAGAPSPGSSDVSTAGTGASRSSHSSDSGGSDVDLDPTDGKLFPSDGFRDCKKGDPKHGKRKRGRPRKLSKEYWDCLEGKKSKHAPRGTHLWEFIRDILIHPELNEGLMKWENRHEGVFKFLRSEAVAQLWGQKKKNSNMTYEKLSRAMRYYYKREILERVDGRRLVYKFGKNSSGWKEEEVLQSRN
Outline: as §1

[8] = molecular target: ETV1 (Homo sapiens, UniProt P50549 1-477)
Sequence of ETV1 (P50549 whole entry): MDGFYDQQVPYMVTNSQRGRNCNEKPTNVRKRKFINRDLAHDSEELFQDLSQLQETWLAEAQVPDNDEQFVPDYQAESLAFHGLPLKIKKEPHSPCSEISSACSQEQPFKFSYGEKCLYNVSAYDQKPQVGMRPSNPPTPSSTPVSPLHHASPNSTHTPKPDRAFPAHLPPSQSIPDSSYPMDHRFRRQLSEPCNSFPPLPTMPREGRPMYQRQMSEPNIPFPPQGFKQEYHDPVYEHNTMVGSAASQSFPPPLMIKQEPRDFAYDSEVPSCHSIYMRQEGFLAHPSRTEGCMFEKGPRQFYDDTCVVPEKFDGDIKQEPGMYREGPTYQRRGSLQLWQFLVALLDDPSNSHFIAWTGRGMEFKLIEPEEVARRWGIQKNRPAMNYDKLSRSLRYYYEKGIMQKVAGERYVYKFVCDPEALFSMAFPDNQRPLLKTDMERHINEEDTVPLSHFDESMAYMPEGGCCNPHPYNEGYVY
Outline: as §1

[9] = molecular target: T6, ERF (Homo sapiens, UniProt P50548 1-548)
T6 sequence: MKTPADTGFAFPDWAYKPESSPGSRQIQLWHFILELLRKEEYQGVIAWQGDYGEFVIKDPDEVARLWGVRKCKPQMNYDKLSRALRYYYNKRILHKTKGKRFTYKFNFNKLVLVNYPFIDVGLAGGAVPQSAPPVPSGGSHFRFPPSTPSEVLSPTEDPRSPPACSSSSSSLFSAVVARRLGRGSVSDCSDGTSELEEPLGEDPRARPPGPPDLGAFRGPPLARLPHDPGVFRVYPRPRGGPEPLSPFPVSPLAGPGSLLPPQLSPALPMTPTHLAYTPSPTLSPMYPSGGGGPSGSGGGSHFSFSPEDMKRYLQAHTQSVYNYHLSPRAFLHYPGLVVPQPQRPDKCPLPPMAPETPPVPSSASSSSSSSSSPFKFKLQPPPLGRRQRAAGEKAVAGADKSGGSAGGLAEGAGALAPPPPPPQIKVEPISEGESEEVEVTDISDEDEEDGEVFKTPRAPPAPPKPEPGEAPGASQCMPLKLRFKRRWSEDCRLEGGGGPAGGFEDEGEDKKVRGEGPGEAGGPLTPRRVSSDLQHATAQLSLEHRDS
Outline: as §1

[10] = molecular target: T7, ETV3L (Homo sapiens, UniProt Q6ZN32 1-361)
T7 sequence: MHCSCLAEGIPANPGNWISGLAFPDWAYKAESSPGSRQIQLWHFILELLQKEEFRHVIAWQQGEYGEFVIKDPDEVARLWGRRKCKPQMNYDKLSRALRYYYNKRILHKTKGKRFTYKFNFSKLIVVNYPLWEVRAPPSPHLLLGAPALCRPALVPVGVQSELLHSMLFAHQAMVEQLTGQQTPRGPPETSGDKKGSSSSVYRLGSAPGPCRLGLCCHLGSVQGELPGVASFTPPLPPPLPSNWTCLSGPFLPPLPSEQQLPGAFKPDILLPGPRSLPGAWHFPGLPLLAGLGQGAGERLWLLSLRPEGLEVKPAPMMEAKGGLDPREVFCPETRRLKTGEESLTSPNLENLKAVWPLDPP
Outline: as §1

[11] = molecular target: T8, ETS2 (Homo sapiens, UniProt P15036 1-469)
T8 sequence: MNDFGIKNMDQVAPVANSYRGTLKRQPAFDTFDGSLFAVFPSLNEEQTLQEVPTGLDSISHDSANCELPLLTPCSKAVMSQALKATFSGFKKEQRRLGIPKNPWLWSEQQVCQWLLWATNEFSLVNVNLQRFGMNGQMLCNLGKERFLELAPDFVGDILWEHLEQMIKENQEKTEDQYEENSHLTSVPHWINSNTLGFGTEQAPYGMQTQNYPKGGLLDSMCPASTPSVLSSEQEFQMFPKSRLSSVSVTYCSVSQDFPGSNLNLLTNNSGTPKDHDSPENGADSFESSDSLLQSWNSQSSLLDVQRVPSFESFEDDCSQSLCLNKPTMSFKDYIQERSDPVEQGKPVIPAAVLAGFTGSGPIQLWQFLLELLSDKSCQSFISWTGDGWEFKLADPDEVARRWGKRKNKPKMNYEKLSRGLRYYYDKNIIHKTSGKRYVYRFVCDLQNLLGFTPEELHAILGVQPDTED
Outline: as §1

[12] = molecular target: T9, SPDEF (Homo sapiens, UniProt O95238 1-335)
T9 sequence: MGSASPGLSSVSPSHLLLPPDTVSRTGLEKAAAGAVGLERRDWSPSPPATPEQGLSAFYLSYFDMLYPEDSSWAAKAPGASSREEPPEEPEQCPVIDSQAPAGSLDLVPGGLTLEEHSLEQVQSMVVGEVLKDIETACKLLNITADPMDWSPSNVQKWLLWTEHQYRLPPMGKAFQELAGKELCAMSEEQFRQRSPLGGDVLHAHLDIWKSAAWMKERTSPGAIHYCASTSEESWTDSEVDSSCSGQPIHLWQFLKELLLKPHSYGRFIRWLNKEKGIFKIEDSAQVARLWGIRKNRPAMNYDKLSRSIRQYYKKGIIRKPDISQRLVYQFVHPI
Outline: as §1

[13] = molecular target: T10, ETV7 (Homo sapiens, UniProt Q9Y603 1-341)
T10 sequence: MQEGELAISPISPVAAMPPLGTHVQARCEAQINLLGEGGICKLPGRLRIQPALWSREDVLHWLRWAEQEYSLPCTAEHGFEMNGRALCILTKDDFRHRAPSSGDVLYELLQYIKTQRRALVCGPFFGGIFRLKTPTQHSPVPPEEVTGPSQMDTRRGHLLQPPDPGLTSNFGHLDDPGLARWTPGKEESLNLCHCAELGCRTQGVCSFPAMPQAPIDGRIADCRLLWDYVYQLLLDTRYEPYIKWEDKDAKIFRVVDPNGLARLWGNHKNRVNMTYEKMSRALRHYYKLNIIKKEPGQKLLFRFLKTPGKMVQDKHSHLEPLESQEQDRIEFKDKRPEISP
Outline: as §1

[14] = molecular target: T11, ELF5 (Homo sapiens, UniProt Q9UKW6-2 1-255)
T11 sequence: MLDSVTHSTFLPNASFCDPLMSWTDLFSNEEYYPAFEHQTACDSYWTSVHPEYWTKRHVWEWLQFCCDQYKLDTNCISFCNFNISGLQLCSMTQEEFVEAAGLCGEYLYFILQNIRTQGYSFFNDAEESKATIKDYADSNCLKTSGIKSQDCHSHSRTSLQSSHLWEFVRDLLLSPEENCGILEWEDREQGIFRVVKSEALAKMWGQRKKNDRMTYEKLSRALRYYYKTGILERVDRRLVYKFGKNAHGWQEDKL
Outline: as §1

[15] = molecular target: T12, ETV3 (Homo sapiens, UniProt P41162-2 1-143)
T12 sequence: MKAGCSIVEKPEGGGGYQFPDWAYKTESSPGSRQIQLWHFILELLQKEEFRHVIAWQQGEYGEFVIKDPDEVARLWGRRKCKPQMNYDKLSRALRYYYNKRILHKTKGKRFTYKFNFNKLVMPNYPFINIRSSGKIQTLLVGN
Outline: as §1

[16] = molecular target: ETV6 (Homo sapiens, UniProt P41212 1-452)
Sequence of ETV6 (P41212 whole entry): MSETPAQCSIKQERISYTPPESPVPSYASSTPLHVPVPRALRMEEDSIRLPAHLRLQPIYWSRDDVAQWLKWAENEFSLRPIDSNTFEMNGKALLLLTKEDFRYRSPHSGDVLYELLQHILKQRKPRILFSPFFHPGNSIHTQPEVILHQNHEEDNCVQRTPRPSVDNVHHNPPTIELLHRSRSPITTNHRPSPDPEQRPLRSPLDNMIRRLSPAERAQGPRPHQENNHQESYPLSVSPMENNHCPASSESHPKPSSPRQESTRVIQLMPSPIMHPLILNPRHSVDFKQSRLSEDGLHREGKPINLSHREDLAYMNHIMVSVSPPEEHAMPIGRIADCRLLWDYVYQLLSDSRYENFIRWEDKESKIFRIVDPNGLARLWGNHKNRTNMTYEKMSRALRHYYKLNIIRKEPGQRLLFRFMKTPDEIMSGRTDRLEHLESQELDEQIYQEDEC
Outline: as §1

| Sequence | binding signal [1] | binding signal [2] | binding signal [3] | binding signal [4] | binding signal [5] | binding signal [6] | binding signal [7] | binding signal [8] | binding signal [9] | binding signal [10] | binding signal [11] | binding signal [12] | binding signal [13] | binding signal [14] | binding signal [15] | binding signal [16] |
| --- | --- | --- | --- | --- | --- | --- | --- | --- | --- | --- | --- | --- | --- | --- | --- | --- |
| GTCACA | 1.11 fold enrichment (6-mer frequency, TF over GST control) | 1.1 fold enrichment (6-mer frequency, TF over GST control) | 1.04 fold enrichment (6-mer frequency, TF over GST control) | 1.08 fold enrichment (6-mer frequency, TF over GST control) | 1.07 fold enrichment (6-mer frequency, TF over GST control) | 1.01 fold enrichment (6-mer frequency, TF over GST control) | 1.08 fold enrichment (6-mer frequency, TF over GST control) | 1.06 fold enrichment (6-mer frequency, TF over GST control) | 1.11 fold enrichment (6-mer frequency, TF over GST control) | 1.08 fold enrichment (6-mer frequency, TF over GST control) | 1.14 fold enrichment (6-mer frequency, TF over GST control) | 1.08 fold enrichment (6-mer frequency, TF over GST control) | 1.09 fold enrichment (6-mer frequency, TF over GST control) | 1.06 fold enrichment (6-mer frequency, TF over GST control) | 1.01 fold enrichment (6-mer frequency, TF over GST control) | 1.06 fold enrichment (6-mer frequency, TF over GST control) |
| CGGTCT | 1.3 fold enrichment (6-mer frequency, TF over GST control) | 1.25 fold enrichment (6-mer frequency, TF over GST control) | 1.02 fold enrichment (6-mer frequency, TF over GST control) | 1.18 fold enrichment (6-mer frequency, TF over GST control) | 1.12 fold enrichment (6-mer frequency, TF over GST control) | 1.24 fold enrichment (6-mer frequency, TF over GST control) | 1.29 fold enrichment (6-mer frequency, TF over GST control) | 1.16 fold enrichment (6-mer frequency, TF over GST control) | 1.21 fold enrichment (6-mer frequency, TF over GST control) | 1.15 fold enrichment (6-mer frequency, TF over GST control) | 1.16 fold enrichment (6-mer frequency, TF over GST control) | 1.09 fold enrichment (6-mer frequency, TF over GST control) | 1.11 fold enrichment (6-mer frequency, TF over GST control) | 1.1 fold enrichment (6-mer frequency, TF over GST control) | 1.22 fold enrichment (6-mer frequency, TF over GST control) | 1.09 fold enrichment (6-mer frequency, TF over GST control) |

From paper PMC7862700, “An all-to-all approach to the identification of sequence-specific readers for epigenetic DNA modifications on cytosine”
